Source: PubChem (National Center for Advancing Translational Sciences (NCATS))
HCMV antiviral – blocks human cytomegalovirus replication; activity change, negative = inhibition, % at 57.5 µM; 410,000 tested, 4.5% active; HFF cells, HCMV-luciferase reporter, 72 h; hits give low values; in the data active = activity change below about -60%; inconclusive = no clear call, values can overlap the other calls; inactive = above about -39%
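Two-dose cell screen: HFF monolayers treated with compounds and infected with luciferase-expressing HCMV at 1 PFU/cell, 72 h at 37C, then lysed for luciferase measurement.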
AmpC inh no detg – blocks E. coli AmpC beta-lactamase in detergent-free assay; AID 485341; 330,000 tested, 0.52% active; Potency, µM (series often up to 57.1 µM), inactives show at the highest dose activity change, negative = inhibition, most hits filed as inhibitors; P00811; AmpC nitrocefin hydrolysis, absorbance 480 nm, 0.0001% Triton;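 also: potency is read from the fitted curve at half-maximal effect; plate controls were no compound for no effect and no enzyme for full effect; nearly all actives have a fitted effect of over 20% in size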
Target sequence (P00811 whole entry, looked up): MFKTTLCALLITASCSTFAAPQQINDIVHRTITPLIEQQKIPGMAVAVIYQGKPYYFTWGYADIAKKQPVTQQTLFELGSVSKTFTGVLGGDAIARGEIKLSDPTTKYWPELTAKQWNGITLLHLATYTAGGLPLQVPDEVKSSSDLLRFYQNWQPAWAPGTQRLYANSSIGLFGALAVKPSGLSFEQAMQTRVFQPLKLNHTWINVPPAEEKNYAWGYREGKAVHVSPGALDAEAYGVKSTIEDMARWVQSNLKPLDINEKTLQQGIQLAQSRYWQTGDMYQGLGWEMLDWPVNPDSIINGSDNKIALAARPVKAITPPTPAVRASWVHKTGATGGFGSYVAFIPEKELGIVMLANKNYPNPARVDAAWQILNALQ
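AmpC (5.3 nM in the dispensed reagent) in 20 mM phosphate pH 7.0 with 0.01% (detergent screen) or 0.0001% Triton X-100 was preincubated with compounds for 15 min at room temperature. Nitrocefin was then added from an 800 uM solution, and hydrolysis was followed at 480 nm.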
FMDV antiviral – blocks foot and mouth disease virus. FMDV antiviral cell-based qHTS. Potency, µM (top dose mostly 57.9 µM), without a hit: at the top dose activity change, negative = inhibition, usual class: inhibitors. 410,000 tested, 1.2% active. AID 1159524; calls by dose curve; tested in HEK293T cells; also: read-out not given here; potency is read from the fitted curve at half-maximal effect; nearly all actives have a fitted effect of over 45% in size
HCV inh – HCV inhibition | 340,000 tested, 3.4% active | Huh7.5.1 HCVcc-Cre infection, luciferase reporter, 44 h | Potency, µM (series often up to 41.8 µM), for the others: at the top dose activity change, negative = inhibition, actives largely listed as inhibitors | AID 651820; also: potency is read from the fitted curve at half-maximal effect
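1,000 cells/well; 4 h culture; + compound; + HCVcc-Cre (~0.5 moi); 44 h; luciferase substrate, RT 15 min; read 15 sec.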
AmpC inh detg – AmpC beta-lactamase inhibition with detergent present; Potency, µM (doses to about 114 µM), without a hit: at the highest dose activity change, negative = inhibition, most hits filed as inhibitors; 370,000 tested, 0.041% active; P00811; AmpC hydrolysis of nitrocefin, absorbance 480 nm, 0.01% Triton;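 also: potency is read from the fitted curve at half-maximal effect; 0% = no-compound wells and -100% = no-enzyme wells; nearly all actives have a fitted effect of over 25% in size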
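20 mM phosphate pH 7.0 + 0.01% (detergent screen) or 0.0001% Triton X-100; 5.3 nM AmpC reagent; cpd preinc 15 min RT; nitrocefin (800 uM stock) to start; A480 q20 s × 4 min; Activity was normalised to no-enzyme and no-compound control wells.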
Numbers without * were called inactive; ? = inconclusive; / = not tested or not shown; ! = not active in a repeat; [ ] = remark or other dose. An excerpt weighted towards active compounds, which were near 7.3% of everything screened. Unless noted, calls follow the shape of the dose curve; as a rule, active = well fitted curve in the direction sought with a large enough effect; inconclusive = small, poorly fitted or top-dose-only effect, or another doubt; inactive = no such curve, though single readings can be large; an effect the other way counts as inactive or inconclusive. Unless noted, % is scaled to controls: 0 for no effect and ±100 for the full control effect.

SMILES	HCMV antiviral	AmpC inh no detg	FMDV antiviral	HCV inh	AmpC inh detg
Cc1ccc2[nH]c(CN3CCC(CO)(CC4CCCCO4)CC3)c(C)c2c1 (stereo unspecified)	-70*	65%	-20%	-15%	-4%
COc1ccccc1NC(=O)Cn1c(=O)oc2ccccc21	-6	0.4µM*	7%	12%	1%
N#CC1CN(Cc2ccccc2)CN(Cc2ccccc2)C1	-63*	1%	-26%	7%	-3%
Cc1nn(C)cc1CN1CCOc2ccc(CN3CCC(Oc4cccnc4)CC3)cc2C1	/	/	-6%	/	/
COc1ccc(/C=C/C(=O)Nc2cccc(S(=O)(=O)NC3=NCCCCC3)c2)cc1	-5	-35%	8%	?	?
CC(Nc1ncnc2sccc12)c1ccccc1 (stereo unspecified)	-85*	-23%	?	2µM*	-14%
CCO[C@H]1[C@H](NC(=O)c2cccnc2)c2ccccc2C12CCN(C(=O)c1ccoc1)CC2	/	/	-6%	/	/
CC(C)c1cccc(-c2csc(C(C)(O)c3ccncc3)n2)c1 (stereo unspecified)	-77*	/	?	/	/
O=C(CN1C(=O)c2ccccc2S1(=O)=O)c1ccc(F)cc1	-67*	-11%	-68%	9%	-2%
O=C1C(Cl)=C(Nc2ccc(O)cc2)C(=O)c2ccccc21	-99*	-21%	32µM*	?	6%
Cc1ccc(-c2nc(CS(=O)(=O)CC(=O)NCCCN(Cc3ccccc3)C(C)C)c(C)o2)cc1	62	122%	-24%	10µM*	3%
CCCCCc1c(-c2ccc(OC)cc2)ncn1CCc1ccccc1OC	-94*	/	22µM*	/	/
O=C(CN1C(=O)c2ccccc2S1(=O)=O)c1ccc(OC(F)F)cc1	/	-23%	?	7%	-2%
N#C/C(=C/c1cn(-c2ccccc2)nc1-c1cccc(OCc2ccc(F)cc2)c1)C(=O)NCCCn1ccnc1	13	80%	-7%	5.6µM*	-4%
CC(=O)Nc1ccccc1-c1nc(CNC(=O)c2ccc(-n3cccn3)cc2)c(C)o1	/	/	9%	/	/
CCCCN(C(=O)c1cccc(S(=O)(=O)N2CC(C)OC(C)C2)c1)c1c(N)n(CC(C)C)c(=O)[nH]c1=O (stereo unspecified)	-26	6%	-4%	3%	0%
CCC1CN(C(=O)Nc2ccccc2C(F)(F)F)c2ccccc2S1 (stereo unspecified)	0	/	-7%	/	18%
CCN(Cc1ccncc1)Cc1ccc2c(c1)CN(C(=O)c1ccc(C)cc1)CCO2	/	/	-8%	/	/
COc1cccc(-c2c(-c3cc(OC)cc(OC)c3)n(C)c3ccc(-c4ccc(OC)nc4)cc23)c1	1	-15%	-28%	-2%	2%
O=C(c1ccc(F)cc1)N1CCN2C(=O)c3ccccc3C12c1ccc(Cl)cc1 (stereo unspecified)	-64*	-12%[2.29 µM]	-12%	-4%	0%
CN(c1ccc(C(=O)N2CCN(Cc3ccccc3)CC2)cc1)S(=O)(=O)c1ccccc1	?	151%	-11%	?	-17%
O=C(CN1CCN(c2ccccc2O)CC1)Nc1cc(S(=O)(=O)N2CCCC2)ccc1Cl	-16	64%	-21%	11µM*	?
CCC[C@H]1[C@@H](NS(=O)(=O)c2ccccc2)CC[C@@]23CCCN2C(=O)CCC[C@@H]13	-10	/	/	/	/
Cc1ccccc1-c1n[nH]c(=S)n1/N=C/C=C/c1ccco1	?	10µM*	-17%	5%	3%
CN(C)c1ccc(/C=N/NC(=O)c2ccccc2)cc1	25	-6%	-12%	-15%	5%
SMILES	HCMV antiviral	AmpC inh no detg	FMDV antiviral	HCV inh	AmpC inh detg
COC(=O)c1c(C)[nH]c(C(=O)OC(C)C(=O)NC2CCCCC2C)c1C (stereo unspecified)	-13	/	-22%	/	/
Cc1ccc2cc(CN(Cc3ccc4c(c3)OCO4)Cc3nnnn3Cc3ccco3)c(=O)[nH]c2c1	?	-14%	1%	16µM*!	2%
O=C(NNC(=O)c1csc(-c2cccs2)n1)c1ccc(Cl)cc1	-103*	/	10%	/	/
CCC(C(=O)Nc1cc(-c2cn3cccnc3n2)ccc1C)c1ccccc1 (stereo unspecified)	18	/	-8%	/	3%
CN(c1ccc2c(-c3ccccn3)noc2n1)c1ccc(F)cc1F	120	/	/	/	/
CC(C)[C@@H]1CC[C@@H](C)CC1=O	/	/	-6%	/	/
O=C(Nc1ccccc1F)N1CC(=O)N2[C@H](CO)[C@@H](c3ccc(Br)cc3)[C@@H]2C1	1	/	/	/	/
